Results from ChEMBL document CHEMBL4296182, “CO-ADD screening of NIH NCI Diversity Set V”.
For part of these data: Entries with a potency or affinity are not part of this list.

Assays:
Staphylococcus aureus = experiment: Antibacterial activity against Staphylococcus aureus MRSA ATCC 43300 (CO-ADD:GP_020); MIC in CAMBH media using NBS plates, by Resazurin F(560/590); type: functional; conditions: Concentration 20 uM, ASSAY_TEST Inhibition of Bacterial Growth, detection method Resazurin, Fluorescence (ex560/em590), MEDIA CAMHB, plate type 384well, CORNING #3640, time 18 hr
Acinetobacter baumannii = experiment: Antibacterial activity against Acinetobacter baumannii ATCC 19606 (CO-ADD:GN_034); MIC in CAMBH media using NBS plates, by Resazurin F(560/590); type: functional; conditions: Concentration 20 uM, ASSAY_TEST Inhibition of Bacterial Growth, detection method Resazurin, Fluorescence (ex560/em590), MEDIA CAMHB, plate type 384well, CORNING #3640, time 18 hr
Escherichia coli = experiment: Antibacterial activity against Escherichia coli ATCC 25922 (CO-ADD:GN_001); MIC in CAMBH media using NBS plates, by Resazurin F(560/590); type: functional; conditions: Concentration 20 uM, ASSAY_TEST Inhibition of Bacterial Growth, detection method Resazurin, Fluorescence (ex560/em590), MEDIA CAMHB, plate type 384well, CORNING #3640, time 18 hr
Klebsiella pneumoniae = conditions: Concentration 20 uM; ASSAY_TEST Inhibition of Bacterial Growth; detection method Absorption (OD600); MEDIA CAMHB; plate type 384well; NBS; CORNING #3640; time 18 hr
Candida albicans = conditions: 20 µM
Cryptococcus neoformans = conditions: Concentration 20 uM; ASSAY_TEST Inhibition of Fungal Growth; detection method Resazurin; Absorption (OD600-OD570); plate type 384well; NBS; CORNING #3640

| Compound | Inhibition (Staphylococcus aureus) [%] | Inhibition (Acinetobacter baumannii) [%] | Inhibition (Escherichia coli) [%] | Inhibition (Klebsiella pneumoniae) [%] | Inhibition (Candida albicans) [%] | Inhibition (Cryptococcus neoformans) [%] |
| --- | --- | --- | --- | --- | --- | --- |
| ClC(Cl)(Cl)C1=Nc2c(nnn2Cc2ccccc2)CN1 | 1.51 | 7.83 | 14.39 | 3.07 | -3.28 | -12.54 |
| CCCn1cnc2c(S)nc(N)nc21 | 0.53 | -16.82 | 10 | 2.88 | -1.47 | -9.79 |
| CSc1nc(N)c(C(=O)Nc2ccc([N+](=O)[O-])cc2)s1 | 3.88 | 5.85 | 8.19 | 8.8 | 7.49 | -10.16 |
| Oc1ccc2ccc3[nH]cnc3c2c1 | 14.46 | -12.2 | 3.66 | 6.42 | -0.74 | -8.68 |
| CCOP(=O)(OCC)/C(C#N)=C/c1ccc([N+](=O)[O-])cc1 | 10.14 | 12.51 | 3.05 | 9.62 | 0.88 | -11.85 |
| Clc1cc2c(c(CSc3nc4ccccc4n4cccc34)c1)OCOC2 | 18.29 | 11.44 | -3.64 | 3.77 | 0.34 | 2.56 |
| CCCCN1C(=O)CC2CCOC21C (stereo not given) | 9.16 | -12.54 | 6.99 | 9.62 | 10.6 | -12.41 |
| NS(=O)(=O)c1cc2c(cc1Cl)NC(Cc1ccccc1)NS2(=O)=O (stereo not given) [BENZYLHYDROCHLOROTHIAZIDE] | 8.57 | 4.78 | 13.54 | 17.47 | 3.24 | -10.94 |
| COC(=O)c1ccc(C(=O)OC)c(O)n1 | 3.27 | 9.07 | 2.76 | 7.35 | 0.7 | -5.98 |
| O=C(O)c1cc2ccccc2cc1Nc1ccccc1 | 0.16 | 5.64 | -16.93 | 8.83 | 12.2 | 17.2 |
| COC1OC(CO)C(N=C(C)C)C1O (stereo not given) | -11.36 | -14 | 0.14 | 2.78 | 0.83 | -10.33 |
| CCOC(=O)Nc1ccc2[nH]c(-c3cscn3)nc2c1 | 14.96 | -19.41 | 13.31 | 4.63 | -2.03 | -11.31 |
| O=C(/C=C/c1cccnc1)/C=C/c1cccnc1 | 16.75 | 4.07 | 0.92 | 20.07 | 31.4 | -2.05 |
| COc1cc2c(cc1OC)C(/C=C/c1ccco1)=NCC2.O=S(=O)(O)O | 23.97 | 13.38 | 7.22 | 11.02 | -0.93 | -6.67 |
| CC(C)=C(c1ccc(Cl)cc1)c1c(N)ncnc1N | 3.52 | -10.84 | 10.95 | 14.5 | -0.84 | -5.15 |
| C=CCN1CCN(c2ccncc2S(=O)(=O)N2CCN(C)CC2)CC1 | 11.93 | 5.76 | 5.47 | 7.93 | -0.33 | -11.5 |
| N[C@H](C(=O)O)[C@H]1ON=C(Cl)[C@@H]1O | 11.62 | -0.47 | 10.43 | 5 | 2.6 | -3.55 |
| CCCCCCCC1(C)NC(=O)NC1=O (stereo not given) | 7.54 | 3.29 | 6.05 | 5.77 | 0.59 | -12.36 |
| CCOC(=O)c1nn(-c2ccccc2)cc1O | -14.3 | -10.69 | -0.72 | -1.36 | 0.93 | -2.21 |
| CC1OC1c1ccc(-c2ccc(C3OC3C)cc2)cc1 (stereo not given) | 3.27 | -0.69 | 9.33 | 23.63 | 7.55 | -6.65 |
| NS(=O)(=O)c1ccc(/N=N/c2ccc(O)[nH]c2=O)cc1 | -4.07 | -21.96 | 14.83 | 2.74 | 3.25 | -15.42 |
| CC1CCCC(CC(=O)O)(CC(=O)O)C1 (stereo not given) | -13.43 | 0.95 | -5.78 | 6.3 | 2.72 | -2.12 |
| NC(=O)/C(=C\c1ccncc1)c1cccc2ccccc12 | 3.23 | -18.71 | 6.96 | 13.72 | -4.11 | -6.45 |
| CCOc1ccc(NC(=S)NC(=O)c2ccco2)cc1 | 8.6 | 0.34 | 3.81 | 5.03 | 7.98 | -14.9 |
| Cc1cccn2c(S)nnc12 | 10.19 | -5.53 | 13.03 | 17.76 | 5.89 | -6.48 |

| Compound | Inhibition (Staphylococcus aureus) [%] | Inhibition (Acinetobacter baumannii) [%] | Inhibition (Escherichia coli) [%] | Inhibition (Klebsiella pneumoniae) [%] | Inhibition (Candida albicans) [%] | Inhibition (Cryptococcus neoformans) [%] |
| --- | --- | --- | --- | --- | --- | --- |
| Cc1cc(O)c2cc(C(=O)c3ccccc3)ccc2n1 | 13.49 | 5.7 | 2.87 | 7.32 | 2.58 | -7.43 |
| O=C(Nc1ccccc1-c1ccccc1)C(=O)Nc1ccccc1-c1ccccc1 | 3.9 | -8.51 | -14.91 | 2.5 | 2.13 | 4.35 |
| CC(C)C(=O)Nc1cccnc1 | -3.96 | -12.43 | 9.68 | 6.6 | 0.24 | 8.85 |
| C(=C\c1ccc(/C=C/c2ccccc2)nn1)/c1ccccc1 | 12.1 | 11.6 | 2.44 | 18.32 | 0.82 | -5.49 |
| Cc1nc(SCC(=O)O)n[nH]1 [TIAZOTIC ACID] | 14.48 | -8.95 | 7.99 | 14.92 | 2.04 | -0.18 |
| CN1CN(C)C(c2ccncc2)=C1c1ccncc1 | 5.44 | 14.08 | -2.65 | 0.75 | -0.59 | -1.9 |
| S=C(Nc1ccccc1)c1ccccn1 | 3.41 | -5.82 | 1.02 | 19.37 | 25.9 | -3.26 |
| CC(C)COC(=O)NC1c2ccccc2Oc2ccccc21 | 8.22 | -2.15 | 3.09 | 8.74 | 5.64 | -2.37 |
| CCN1CCCCC(=N\O)/C(=N/O)CCCC1 | -0.99 | -8.24 | 1.26 | 23.74 | -0.06 | -7.99 |
| Oc1ccccc1-c1nc2c3ccccc3c3ccccc3c2[nH]1 | 17.7 | 0.13 | 3.46 | 14.09 | 6.21 | -5.55 |
| Sc1nc2ccccc2c2ccccc12 | -5.22 | -10.6 | 1.21 | 0.71 | 24.1 | 19.7 |
| CC(C)(C)C1=NN=C2c3ccccc3C(=O)C21 (stereo not given) | -4.27 | 3.03 | -6.26 | 1.25 | 5.03 | -9.6 |
| CCC1=C(c2ccc(OC)cc2)CCC(C(=O)O)C1C (stereo not given) | 20.78 | 6.76 | -4.91 | 12.8 | 12.4 | -6.31 |
| NC1=NC(c2ccc(Cl)cc2)N(c2ccc(S(N)(=O)=O)cc2)C(N)=N1 (stereo not given) | -8.08 | 15.66 | 1.13 | 8.28 | -0.99 | -3.51 |
| Cc1cc(C)n(C(=N)NC(=O)c2ccccc2)n1 | 12.05 | 6.54 | -0.32 | 6.77 | 6.7 | -12 |
| Sc1nc2ccccc2n2cccc12 | 2.5 | -10.79 | 2.01 | 3.32 | 17.9 | -1.74 |
| O=[N+]([O-])c1cc2cccnc2c2ncccc12 | -17.5 | -9.82 | 9.62 | 9.1 | 0.77 | -9.49 |
| COc1ccc2c(C)cc(C)nc2n1 | 4.34 | -9.69 | 1.95 | -0.51 | 3.88 | -1.59 |
| N=C(NOC(=O)c1ccccc1)C(Cc1ccccc1)C(=O)NOC(=O)c1ccccc1 (stereo not given) | 11.08 | -11.45 | 18.34 | 10.4 | 7.02 | -11.11 |
| CN(C)S(=O)(=O)c1ccccc1N=C=S | 19.33 | 5.01 | 10.9 | 5.89 | 4.38 | -9.71 |
| Clc1ccc(Nc2nnc(-c3ccc4c(c3)OCO4)o2)cc1 | -8.18 | 6.42 | 9.52 | 10.29 | 4.12 | 44.25 |
| COc1ccc(/C=C2/CCOC2=O)cc1 | -2.28 | -9.37 | 12.04 | 6.07 | 3.59 | -15.8 |
| FC(F)(F)c1nc2nc(Cl)c(Cl)nc2n1CCCN1CCOCC1 | 14.57 | 9.11 | -16.14 | 4.93 | 5.42 | 38.81 |
| COc1ccccc1N=NNc1ccccc1OC | 15.47 | -0.02 | 3.88 | 9.87 | 2.77 | -8.49 |
| CC1=NC2=CC=CC3=NC(C(Cl)(Cl)Cl)=NC(=N1)N23 | -3.19 | 10.22 | 9.49 | 11.94 | 1.15 | -10.05 |
